Assay results reported in the supplement of paper PMC8728848.
Only a selection was taken, and the strongest signals are over-represented in it overall.

Experiments:
Test in all cases: glycan array binding signal (z-score within array); higher = stronger binding
Details in all cases: glycan notation: IUPAC condensed, linker removed
Fuc(a1-2)Gal = target: Fuc(a1-2)Gal
Outline: (§1)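 The Consortium for Functional Glycomics database supplied 3228 glycan arrays, of which those lacking an available protein sequence were dropped. The binding signal, a within-array Z-score, was averaged across arrays of the same protein sequence and across linkers. Negative scores can be read as non-binding.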

[1] = target: Fuc(a1-2)Gal(b1-3)GlcNAc(b1-2)Man(a1-3)[Fuc(a1-2)Gal(b1-3)GlcNAc(b1-2)Man(a1-6)]Man(b1-4)GlcNAc(b1-4)GlcNAc
Outline: as §1

[2] = target: Fuc(a1-2)Gal(b1-3)[Fuc(a1-4)]GlcNAc(b1-3)[Gal(b1-4)GlcNAc(b1-6)]Gal(b1-4)Glc
Outline: as §1

[3] = target: Fuc(a1-2)Gal(b1-4)GlcNAc(b1-3)Gal(b1-4)GlcNAc(b1-2)Man(a1-3)[Fuc(a1-2)Gal(b1-4)GlcNAc(b1-3)Gal(b1-4)GlcNAc(b1-2)Man(a1-6)]Man(b1-4)GlcNAc(b1-4)GlcNAc
Outline: as §1

Fuc(a1-2)Gal6S(b1-4)Glc = target: Fuc(a1-2)Gal6S(b1-4)Glc
Outline: as §1

[4] = target: Fuc(a1-2)[GalNAc(a1-3)]Gal(b1-4)GlcNAc(b1-3)Gal(b1-4)GlcNAc(b1-3)Gal(b1-4)GlcNAc
Outline: as §1

[5] = target: Fuc(a1-3)[Gal(b1-4)]GlcNAc
Outline: as §1

[6] = target: Fuc(a1-3)[Gal(b1-4)]GlcNAc(b1-2)Man(a1-3)[Fuc(a1-3)[Gal(b1-4)]GlcNAc(b1-2)Man(a1-6)]Man(b1-4)GlcNAc(b1-4)[Fuc(a1-6)]GlcNAc
Outline: as §1

Fuc(a1-4)GlcNAc = target: Fuc(a1-4)GlcNAc
Outline: as §1

[7] = target: Gal(a1-3)Gal(b1-4)GlcNAc(b1-2)Man
Outline: as §1

[8] = target: Gal(a1-3)Gal(b1-4)[Fuc(a1-3)]GlcNAc(b1-2)Man(a1-3)[Gal(a1-3)Gal(b1-4)[Fuc(a1-3)]GlcNAc(b1-2)Man(a1-6)]Man(b1-4)GlcNAc(b1-4)GlcNAc
Outline: as §1

[9] = target: Gal(b1-3)GlcNAc(b1-3)Gal(b1-4)GlcNAc(b1-3)Gal(b1-4)GlcNAc(b1-2)[Gal(b1-3)GlcNAc(b1-3)Gal(b1-4)GlcNAc(b1-3)Gal(b1-4)GlcNAc(b1-6)]Man(a1-6)[Gal(b1-3)GlcNAc(b1-3)Gal(b1-4)GlcNAc(b1-3)Gal(b1-4)GlcNAc(b1-2)Man(a1-3)]Man(b1-4)GlcNAc(b1-4)[Fuc(a1-6)]GlcNAc
Outline: as §1

[10] = target: Gal(b1-4)GlcNAc(b1-3)Gal(b1-4)GlcNAc(b1-2)Man(a1-3)[Gal(b1-4)GlcNAc(b1-3)Gal(b1-4)GlcNAc(b1-2)Man(a1-6)]Man(b1-4)GlcNAc(b1-4)GlcNAc
Outline: as §1

[11] = target: Gal(b1-4)GlcNAc(b1-3)Gal(b1-4)GlcNAc(b1-3)Gal(b1-4)GlcNAc(b1-2)Man(a1-3)[Gal(b1-4)GlcNAc(b1-3)Gal(b1-4)GlcNAc(b1-3)Gal(b1-4)GlcNAc(b1-2)Man(a1-6)]Man(b1-4)GlcNAc(b1-4)GlcNAc
Outline: as §1

[12] = target: Gal(b1-4)GlcNAc(b1-3)Gal(b1-4)GlcNAc(b1-3)Gal(b1-4)GlcNAc(b1-3)Gal(b1-4)GlcNAc(b1-3)Gal(b1-4)GlcNAc(b1-2)Man(a1-3)[Gal(b1-4)GlcNAc(b1-3)Gal(b1-4)GlcNAc(b1-3)Gal(b1-4)GlcNAc(b1-3)Gal(b1-4)GlcNAc(b1-3)Gal(b1-4)GlcNAc(b1-2)Man(a1-6)]Man(b1-4)GlcNAc(b1-4)GlcNAc
Outline: as §1

[13] = target: Gal(b1-4)GlcNAc(b1-3)Gal(b1-4)GlcNAc(b1-3)Gal(b1-4)GlcNAc(b1-3)Gal(b1-4)GlcNAc(b1-3)Gal(b1-4)GlcNAc(b1-2)Man(a1-3)[Gal(b1-4)GlcNAc(b1-3)Gal(b1-4)GlcNAc(b1-3)Gal(b1-4)GlcNAc(b1-3)Gal(b1-4)GlcNAc(b1-3)Gal(b1-4)GlcNAc(b1-2)Man(a1-6)]Man(b1-4)GlcNAc(b1-4)[Fuc(a1-6)]GlcNAc
Outline: as §1

[14] = target: Gal(b1-4)GlcNAc(b1-3)Gal(b1-4)GlcNAc(b1-3)Gal(b1-4)GlcNAc(b1-3)Gal(b1-4)GlcNAc(b1-3)Gal(b1-4)GlcNAc(b1-2)[Gal(b1-4)GlcNAc(b1-3)Gal(b1-4)GlcNAc(b1-3)Gal(b1-4)GlcNAc(b1-3)Gal(b1-4)GlcNAc(b1-3)Gal(b1-4)GlcNAc(b1-6)]Man(a1-6)[Gal(b1-4)GlcNAc(b1-3)Gal(b1-4)GlcNAc(b1-3)Gal(b1-4)GlcNAc(b1-3)Gal(b1-4)GlcNAc(b1-3)Gal(b1-4)GlcNAc(b1-2)Man(a1-3)]Man(b1-4)GlcNAc(b1-4)[Fuc(a1-6)]GlcNAc
Outline: as §1

[15] = target: Gal(b1-4)GlcNAc(b1-3)Gal(b1-4)GlcNAc(b1-3)Gal(b1-4)GlcNAc(b1-3)Gal(b1-4)GlcNAc(b1-3)Gal(b1-4)GlcNAc(b1-3)Gal(b1-4)GlcNAc(b1-2)Man(a1-3)[Gal(b1-4)GlcNAc(b1-3)Gal(b1-4)GlcNAc(b1-3)Gal(b1-4)GlcNAc(b1-3)Gal(b1-4)GlcNAc(b1-3)Gal(b1-4)GlcNAc(b1-3)Gal(b1-4)GlcNAc(b1-2)Man(a1-6)]Man(b1-4)GlcNAc(b1-4)GlcNAc
Outline: as §1

[16] = target: Gal(b1-4)GlcNAc(b1-6)GalNAc
Outline: as §1

Gal3S(b1-4)Glc = target: Gal3S(b1-4)Glc
Outline: as §1

Gal3S(b1-4)Glc6S = target: Gal3S(b1-4)Glc6S
Outline: as §1

[17] = target: Gal3S(b1-4)[Fuc(a1-3)]Glc6S
Outline: as §1

Gal6S(b1-4)GlcNAc6S = target: Gal6S(b1-4)GlcNAc6S
Outline: as §1

[18] = target: GalNAc3S(b1-4)[Fuc(a1-3)]GlcNAc
Outline: as §1

[19] = target: GlcNAc(a1-4)Gal(b1-3)GlcNAc
Outline: as §1

B1: SP15308C-bot-338-23-338 (Bacteroides ovatus) (protein)
chain: DEWTDEQFKQLISFKTQPGGWGVTDVHVRYANSAKYTYNLPVLVSGSTDNTDDRLVSFSLRDDTLDILNFEKFGNRPELYFRELPQKYYSFPKELTIPAGQSHALLPIEFSLDGLDDSQKWALPLKVCEDANGTYAVNPRKYYRTAVLRPILFNEFSGRFSGSSLLGTMAGESDIKFSSTEIKLNVVTDSIVFFYAGQRTEDYEDRINYKVFLQFTGDKVDSKKDLYKMKIWAENEKLKFNSYSTPTYKVSSEMDATKTYLKHTYIVISDIDFDFVDYTSVPNYEIEYNMKGGLSVSRDLDTRKPDEDQGSDSKWW
B1 was tested, and the “glycan array binding signal (z-score)” value (Fuc(a1-2)Gal) was -0.164, the “glycan array binding signal (z-score)” value [1] was 2.27 and the “glycan array binding signal (z-score)” value [2] was -0.476. The “glycan array binding signal (z-score)” value [3] was 0.228, the “glycan array binding signal (z-score)” value (Fuc(a1-2)Gal6S(b1-4)Glc) was 0.374 and the “glycan array binding signal (z-score)” value [4] was -0.548. For the same binder, the “glycan array binding signal (z-score)” value [5] was -0.26, the “glycan array binding signal (z-score)” value [6] was 2.11 and the “glycan array binding signal (z-score)” value (Fuc(a1-4)GlcNAc) was 2.58. For the same binder, the “glycan array binding signal (z-score)” value [7] was -0.133, the “glycan array binding signal (z-score)” value [8] was 1.61 and the “glycan array binding signal (z-score)” value [9] was 3.59. The “glycan array binding signal (z-score)” value [10] was 1.12, the “glycan array binding signal (z-score)” value [11] was 4.37 and the “glycan array binding signal (z-score)” value [12] was 2.06. For the same binder, the “glycan array binding signal (z-score)” value [13] was 2.46, the “glycan array binding signal (z-score)” value [14] was 6.22 and the “glycan array binding signal (z-score)” value [15] was 0.957. For the same binder, the “glycan array binding signal (z-score)” value [16] was -0.147, the “glycan array binding signal (z-score)” value (Gal3S(b1-4)Glc) was -0.591 and the “glycan array binding signal (z-score)” value (Gal3S(b1-4)Glc6S) was -0.188. The “glycan array binding signal (z-score)” value [17] was 0.68, the “glycan array binding signal (z-score)” value (Gal6S(b1-4)GlcNAc6S) was -0.622 and the “glycan array binding signal (z-score)” value [18] was -0.053. The “glycan array binding signal (z-score)” value [19] was 0.674.
